Values joined by “and” are separate entries in the source; they are usually repeats but may differ in a detail not shown here. Equal values may be shown once. Results filed as inconclusive are left out. Unmarked numbers belong to inactive results. Active and inactive are the calls of the source. Calls follow the shape of the dose curve; as a rule, active = well fitted cell-killing curve with a large enough effect in the repeat runs; inconclusive = weak or mixed curves, or effect the other way; inactive = flat fitted curve, though single readings scatter.
% is scaled to controls: 0 for no effect and ±100 for the full control effect; potency is read from the fitted curve at half-maximal effect.

This assay is described as follows: qHTS assay to identify small molecule agonists of the sonic hedgehog signaling (Shh) pathway - cell viability counter screen (AID 1259366). Also: nearly all actives have a fitted effect of over 50% in size. The conditions noted are these: NIH/3T3 Gli1-Luc viability, CellTiter-Fluor, 24 h; series mostly up to 92.4 µM; viability change, negative = cytotoxic: at the top concentration. An excerpt:
National Center for Advancing Translational Sciences [NCATS]
NIH Chemical Genomics Center [NCGC]
U.S. Environmental Protection Agency [EPA]
National Institutes of Environmental Health Sciences [NIEHS]
National Toxicology Program [NTP]
U.S. Food and Drug Administration [FDA]
The sonic hedgehog (Shh) pathway is essential for normal embryonic development. Dysregulation of the Shh pathway can cause severe developmental defects in organs. Therefore chemicals that interfere with the pathway are potential developmental toxicants. A cell line designated 3T3Gli1-Luc (DMB/OARSA/CFSAN/FDA, Laurel, MD), a NIH/3T3 derived clone containing stably integrated Gli1-Luc reporter is used to detect chemical interference of the Shh pathway, by changes in the expression of the firefly Luc gene under the control of the Gli1 transcriptional response element. This cell line was used to screen Tox21 libraries for identifying and prioritizing the potential developmental toxicants that interfere Shh pathway. The cytotoxicity of the compounds was tested in parallel by measuring the cell viability using CellTiter-Fluor assay system (Promega, Madison, WI) in the same wells.
Tox21 Assay Protocol Summary:
3T3 Gli1-Luc cells were dispensed at 2,000 per well in 5uL of culture medium into white solid bottom 1536-well plates (Greiner Bio-One, Monroe, NC) using a Multidrop Combi (Thermo Scientific, Waltham, MA) dispenser. The assay plates were incubated at 37 C and 5% CO2 for 4hr, and then 23nL of compounds dissolved in DMSO and positive control were transferred using a Pintool station (Wako, San Diego, CA). The assay plates were incubated at 37C and 5% CO2 for 24hr. For viability read, after 23hr of compound treatment, 1uL of CellTiter-Fluor reagent (Promega Corporation, Madison, WI) was added to each well of the assay plates using Flying Reagent Dispenser (FRD, Aurora Discovery, San Diego, CA) and incubated the assay plates at 37C for 1hr. The fluorescence signal was quantified using a ViewLux plate reader (Perkin Elmer, Shelton, CT).
(In general: In qHTS, concentration-response curves come from the screen itself.)
Turning to `CCN(CC)C(=O)Cl`, the “viability change, negative = cytotoxic” value was -0.274%.

On to `Cc1ccc(N(SC(F)(Cl)Cl)S(=O)(=O)N(C)C)cc1`, for which the Potency was 4.86 µM (active).

Consider `OC(Cc1ccccc1Cl)(Cn1[nH]cnc1=S)C1(Cl)CC1` (stereo not drawn), for which the “viability change, negative = cytotoxic” value was 4.16%.

Consider `CNC(=O)Oc1cc(C)c(SC)c(C)c1`, for which the “viability change, negative = cytotoxic” value is -12.6%.

Turning to `c1ccc2c(c1)Sc1ccccc1N2CC1CN2CCC1CC2` (stereo not drawn), the Potency is 11.9 µM (active).

Take `COc1ccc(C(c2ccc(OC)cc2)C(Cl)(Cl)Cl)cc1`: the “viability change, negative = cytotoxic” value is -6.62%.

As to `Nc1ccc([N+](=O)[O-])cc1`, the Potency was 30.6 µM (active).

Regarding `O=[N+]([O-])c1c(Cl)c(Cl)cc(Cl)c1Cl`, the “viability change, negative = cytotoxic” value is -1.45%.

For the molecule `O=C(c1ccccc1)C(Cl)Cl`, the Potency is 68.6 µM (active).

For the molecule `CC1COC(Cn2cncn2)(c2ccc(Oc3ccc(Cl)cc3)cc2Cl)O1` (stereo not drawn), the “viability change, negative = cytotoxic” value is -10.1%.

For `Cc1cc(C(C)(C)c2ccc(O)c(C)c2)ccc1O`, the Potency is 58.2 µM (active).

As for `O=S(=O)(C(Cl)(Cl)Cl)C(Cl)(Cl)Cl`, the Potency is 9.69 µM (active).

For the molecule `Oc1c(I)cc(I)cc1I`, the “viability change, negative = cytotoxic” value is 0.152%.

As for `CN1CSC(=S)N(C)C1`, the Potency is 2.42 µM (active) and 6.09 µM (active).

With `Clc1ccccc1-c1ccccc1Cl`, the “viability change, negative = cytotoxic” value was -14.1%.

For `ClC(Cl)=C(c1ccc(Cl)cc1)c1ccccc1Cl`, the “viability change, negative = cytotoxic” value was -2.14%.

Consider `C[C@]12CC[C@@H](O)C[C@@H]1CC[C@@H]1[C@@H]2CC[C@]2(C)C(=O)CC[C@@H]12`, for which the “viability change, negative = cytotoxic” value was -1.7%.

Regarding `ClC1=C(Cl)[C@]2(Cl)[C@@H]3[C@@H](Cl)[C@H]4O[C@H]4[C@@H]3C1(Cl)C2(Cl)Cl`, the “viability change, negative = cytotoxic” value was -17.9%.

Take `O=C(Nc1ccccc1-c1ccc(Cl)cc1)c1cccnc1Cl`: the “viability change, negative = cytotoxic” value is 1.75%.

As to `Cc1ccc2nc3sc(=O)sc3nc2c1`, the viability change, negative = cytotoxic was -7.48% [at 19 µM].

On to `Cc1cc(C)c(C(=O)P(=O)(c2ccccc2)c2ccccc2)c(C)c1`, for which the Potency was 61.1 µM (active).

Turning to `O=C1C(I)=CC(=C(c2cc(I)c(O)c(I)c2)c2ccccc2C(=O)O)C=C1I`, the “viability change, negative = cytotoxic” value was 1.97% [at 42.5 µM].

`CC(c1ccccc1)(c1ccc(O)cc1)c1ccc(O)cc1`: the Potency was 68.6 µM (active).
